# Data published in paper PMC7862700, “An all-to-all approach to the identification of sequence-specific readers for epigenetic DNA modifications on cytosine”.
# Assays:
# Assay in all cases: DAPPL (digital affinity profiling via proximity ligation, sequencing); 10 mM Tris-HCl pH 7.5, 50 mM NaCl, 1 mM DTT, 4% glycerol, room temperature, 30 min; GST-TFs on glutathione beads, 16-mer random dsDNA library, 0.1% formaldehyde crosslink after washing; high values mean tight binding
# Settings in all cases: protein: recombinant; tags: N-terminal GST; dsDNA, one strand shown
# FLI1 = target: T1, FLI1 (Homo sapiens, UniProt Q01543 1-452)
# T1 sequence: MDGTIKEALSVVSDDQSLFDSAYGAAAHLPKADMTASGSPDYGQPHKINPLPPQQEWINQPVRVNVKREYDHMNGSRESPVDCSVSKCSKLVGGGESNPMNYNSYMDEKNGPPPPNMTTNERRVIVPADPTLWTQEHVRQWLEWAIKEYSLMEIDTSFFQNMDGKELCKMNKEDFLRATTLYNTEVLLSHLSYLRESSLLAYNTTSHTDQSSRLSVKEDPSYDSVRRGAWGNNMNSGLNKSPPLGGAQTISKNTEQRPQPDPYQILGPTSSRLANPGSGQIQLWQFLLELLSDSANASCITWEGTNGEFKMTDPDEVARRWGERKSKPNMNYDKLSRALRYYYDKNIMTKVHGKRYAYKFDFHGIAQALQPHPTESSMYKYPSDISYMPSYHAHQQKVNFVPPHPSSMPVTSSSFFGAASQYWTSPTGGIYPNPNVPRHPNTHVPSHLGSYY
# Procedure, shortened: (§1)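 Binding signal is given per hexamer as its read frequency for a factor divided by its frequency in the tag-only sample. GST-fused human transcription factors were expressed in yeast, captured on glutathione beads, barcoded with DNA and pooled with that sample, then incubated with 200 nmole of a 16-mer random double-stranded DNA library in Tris/NaCl/DTT/glycerol buffer for 30 min at room temperature. The pools were then washed, crosslinked, proximity-ligated, amplified by PCR and sequenced on an Illumina NextSeq500.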
# ELK1 = target: T2, ELK1 (Homo sapiens, UniProt P19419 1-428)
# T2 sequence: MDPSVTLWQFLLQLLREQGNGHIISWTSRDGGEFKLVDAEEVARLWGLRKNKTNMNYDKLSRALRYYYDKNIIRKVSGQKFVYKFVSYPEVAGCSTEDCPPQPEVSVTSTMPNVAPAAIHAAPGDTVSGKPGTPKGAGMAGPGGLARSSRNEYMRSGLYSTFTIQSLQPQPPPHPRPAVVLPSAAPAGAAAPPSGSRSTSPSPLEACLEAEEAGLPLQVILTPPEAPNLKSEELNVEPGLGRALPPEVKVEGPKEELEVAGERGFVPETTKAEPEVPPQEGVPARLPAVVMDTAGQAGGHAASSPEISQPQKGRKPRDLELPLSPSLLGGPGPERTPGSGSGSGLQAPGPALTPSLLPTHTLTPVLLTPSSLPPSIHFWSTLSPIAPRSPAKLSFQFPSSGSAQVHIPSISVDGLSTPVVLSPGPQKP
# Procedure, shortened: as §1
# GABPA = target: T3, GABPA (Homo sapiens, UniProt Q06546 1-454)
# T3 sequence: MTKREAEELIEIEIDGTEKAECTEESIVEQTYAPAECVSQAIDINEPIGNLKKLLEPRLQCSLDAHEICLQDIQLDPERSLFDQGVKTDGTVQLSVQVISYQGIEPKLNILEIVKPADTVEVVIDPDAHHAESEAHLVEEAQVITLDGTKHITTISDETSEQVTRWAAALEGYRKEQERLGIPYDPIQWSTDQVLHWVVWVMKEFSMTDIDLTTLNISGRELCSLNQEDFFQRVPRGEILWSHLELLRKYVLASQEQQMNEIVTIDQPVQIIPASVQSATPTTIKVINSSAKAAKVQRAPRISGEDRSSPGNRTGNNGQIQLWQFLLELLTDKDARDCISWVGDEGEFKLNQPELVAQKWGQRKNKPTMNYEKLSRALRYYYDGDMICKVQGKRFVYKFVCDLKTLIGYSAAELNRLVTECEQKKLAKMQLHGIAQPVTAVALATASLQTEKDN
# Procedure, shortened: as §1
# ERG = target: T4, ERG (Homo sapiens, UniProt P11308 1-479)
# T4 sequence: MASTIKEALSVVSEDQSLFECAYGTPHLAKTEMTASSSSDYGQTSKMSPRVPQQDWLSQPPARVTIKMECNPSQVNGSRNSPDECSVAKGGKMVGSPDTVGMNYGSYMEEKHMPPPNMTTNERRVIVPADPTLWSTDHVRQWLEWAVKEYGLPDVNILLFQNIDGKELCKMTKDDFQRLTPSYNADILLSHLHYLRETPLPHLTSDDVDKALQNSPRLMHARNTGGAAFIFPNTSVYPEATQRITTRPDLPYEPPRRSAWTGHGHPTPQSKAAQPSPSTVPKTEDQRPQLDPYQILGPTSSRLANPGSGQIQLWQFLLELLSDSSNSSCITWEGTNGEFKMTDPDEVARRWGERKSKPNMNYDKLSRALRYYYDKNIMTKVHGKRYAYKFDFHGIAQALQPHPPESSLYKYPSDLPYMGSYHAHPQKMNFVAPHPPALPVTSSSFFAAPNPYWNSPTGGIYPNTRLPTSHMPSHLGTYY
# Procedure, shortened: as §1
# ELF1 = ELF1 (Homo sapiens, UniProt P32519 1-619)
# ELF1, sequence (P32519 whole entry): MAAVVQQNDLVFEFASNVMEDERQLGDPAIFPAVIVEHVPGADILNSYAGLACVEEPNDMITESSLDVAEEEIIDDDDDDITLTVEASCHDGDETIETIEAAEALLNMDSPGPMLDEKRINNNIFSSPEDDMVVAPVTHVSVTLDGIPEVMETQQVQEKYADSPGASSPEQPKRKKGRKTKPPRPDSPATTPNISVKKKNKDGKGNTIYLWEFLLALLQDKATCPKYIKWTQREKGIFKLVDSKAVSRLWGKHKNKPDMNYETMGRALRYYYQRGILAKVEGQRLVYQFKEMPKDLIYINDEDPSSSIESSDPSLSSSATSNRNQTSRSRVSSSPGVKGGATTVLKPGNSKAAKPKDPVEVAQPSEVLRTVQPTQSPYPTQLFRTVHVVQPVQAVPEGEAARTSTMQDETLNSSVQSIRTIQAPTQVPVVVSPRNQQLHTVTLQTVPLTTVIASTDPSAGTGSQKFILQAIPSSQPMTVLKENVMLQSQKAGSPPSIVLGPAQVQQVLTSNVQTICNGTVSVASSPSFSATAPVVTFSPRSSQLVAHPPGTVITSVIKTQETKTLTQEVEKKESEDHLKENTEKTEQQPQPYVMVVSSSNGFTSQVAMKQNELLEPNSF
# Procedure, shortened: as §1
# EHF = target: T5, EHF (Homo sapiens, UniProt Q9NZC4 1-300)
# T5 sequence: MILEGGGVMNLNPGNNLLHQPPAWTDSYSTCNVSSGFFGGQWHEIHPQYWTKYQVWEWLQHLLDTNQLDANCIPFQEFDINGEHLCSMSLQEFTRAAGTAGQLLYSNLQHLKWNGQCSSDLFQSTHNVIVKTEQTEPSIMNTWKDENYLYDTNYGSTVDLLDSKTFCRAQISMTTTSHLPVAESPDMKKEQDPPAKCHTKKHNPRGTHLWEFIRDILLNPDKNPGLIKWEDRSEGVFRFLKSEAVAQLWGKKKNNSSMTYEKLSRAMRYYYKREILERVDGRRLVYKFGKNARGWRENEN
# Procedure, shortened: as §1
# SPI1 = SPI1 (Homo sapiens, UniProt P17947 1-270)
# Procedure, shortened: as §1
# SPIB = SPIB (Homo sapiens, UniProt Q01892 1-262)
# SPIB, sequence (Q01892 whole entry): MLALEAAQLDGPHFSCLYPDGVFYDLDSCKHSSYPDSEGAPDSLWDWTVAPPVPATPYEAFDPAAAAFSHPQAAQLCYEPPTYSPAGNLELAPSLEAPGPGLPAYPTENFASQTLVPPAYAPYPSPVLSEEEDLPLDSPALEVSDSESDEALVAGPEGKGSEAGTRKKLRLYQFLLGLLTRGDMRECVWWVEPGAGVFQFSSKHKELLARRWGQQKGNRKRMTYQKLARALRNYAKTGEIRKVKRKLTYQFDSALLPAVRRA
# Procedure, shortened: as §1
# ELK3 = target: T6, ELK3 (Homo sapiens, UniProt P41970 1-407)
# T6 sequence: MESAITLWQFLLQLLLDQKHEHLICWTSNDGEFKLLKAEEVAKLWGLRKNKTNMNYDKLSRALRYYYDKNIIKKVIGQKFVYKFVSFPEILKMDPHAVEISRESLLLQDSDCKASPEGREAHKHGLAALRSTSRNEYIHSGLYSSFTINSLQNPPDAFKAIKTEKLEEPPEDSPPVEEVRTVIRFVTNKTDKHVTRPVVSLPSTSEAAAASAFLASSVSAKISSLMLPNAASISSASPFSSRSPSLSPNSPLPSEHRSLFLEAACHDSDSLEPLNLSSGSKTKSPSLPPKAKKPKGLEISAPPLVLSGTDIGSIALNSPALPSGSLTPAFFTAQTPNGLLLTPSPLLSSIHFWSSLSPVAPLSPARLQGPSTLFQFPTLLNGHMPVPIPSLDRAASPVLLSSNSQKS
# Procedure, shortened: as §1
# FEV = target: T7, FEV (Homo sapiens, UniProt Q99581 1-238)
# T7 sequence: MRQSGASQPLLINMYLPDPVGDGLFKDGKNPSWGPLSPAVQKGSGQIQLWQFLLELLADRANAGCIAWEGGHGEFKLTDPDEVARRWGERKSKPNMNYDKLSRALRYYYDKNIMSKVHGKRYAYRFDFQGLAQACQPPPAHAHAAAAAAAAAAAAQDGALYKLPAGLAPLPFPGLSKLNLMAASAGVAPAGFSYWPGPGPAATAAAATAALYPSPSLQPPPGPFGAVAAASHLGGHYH
# Procedure, shortened: as §1
# ETV5 = ETV5 (Homo sapiens, UniProt P41161 1-510)
# ETV5, sequence (P41161 whole entry): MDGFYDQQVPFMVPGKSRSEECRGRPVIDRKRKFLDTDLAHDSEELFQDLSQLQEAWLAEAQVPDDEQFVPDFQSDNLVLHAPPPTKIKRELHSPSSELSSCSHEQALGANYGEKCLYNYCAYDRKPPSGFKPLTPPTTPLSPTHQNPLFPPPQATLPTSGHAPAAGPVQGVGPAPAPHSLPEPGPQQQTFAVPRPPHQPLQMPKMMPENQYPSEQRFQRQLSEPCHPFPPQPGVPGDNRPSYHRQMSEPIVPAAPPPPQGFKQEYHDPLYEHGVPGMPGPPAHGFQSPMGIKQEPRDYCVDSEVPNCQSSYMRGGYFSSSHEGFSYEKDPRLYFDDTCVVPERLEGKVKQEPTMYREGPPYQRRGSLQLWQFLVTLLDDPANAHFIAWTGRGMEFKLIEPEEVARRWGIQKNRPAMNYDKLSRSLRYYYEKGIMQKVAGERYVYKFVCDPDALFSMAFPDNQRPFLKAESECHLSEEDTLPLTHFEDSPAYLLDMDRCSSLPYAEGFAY
# Procedure, shortened: as §1
# SPIC = target: T8, SPIC (Homo sapiens, UniProt Q8N5J4 1-248)
# T8 sequence: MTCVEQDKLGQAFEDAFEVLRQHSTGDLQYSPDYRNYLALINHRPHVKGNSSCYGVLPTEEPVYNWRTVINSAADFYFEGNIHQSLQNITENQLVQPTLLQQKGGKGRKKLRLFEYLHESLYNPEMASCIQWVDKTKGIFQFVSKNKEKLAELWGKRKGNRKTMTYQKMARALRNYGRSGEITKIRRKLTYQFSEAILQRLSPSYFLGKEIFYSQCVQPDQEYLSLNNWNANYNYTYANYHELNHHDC
# Procedure, shortened: as §1
# ELF4 = ELF4 (Homo sapiens, UniProt Q99607 1-663)
# ELF4, sequence (Q99607 whole entry): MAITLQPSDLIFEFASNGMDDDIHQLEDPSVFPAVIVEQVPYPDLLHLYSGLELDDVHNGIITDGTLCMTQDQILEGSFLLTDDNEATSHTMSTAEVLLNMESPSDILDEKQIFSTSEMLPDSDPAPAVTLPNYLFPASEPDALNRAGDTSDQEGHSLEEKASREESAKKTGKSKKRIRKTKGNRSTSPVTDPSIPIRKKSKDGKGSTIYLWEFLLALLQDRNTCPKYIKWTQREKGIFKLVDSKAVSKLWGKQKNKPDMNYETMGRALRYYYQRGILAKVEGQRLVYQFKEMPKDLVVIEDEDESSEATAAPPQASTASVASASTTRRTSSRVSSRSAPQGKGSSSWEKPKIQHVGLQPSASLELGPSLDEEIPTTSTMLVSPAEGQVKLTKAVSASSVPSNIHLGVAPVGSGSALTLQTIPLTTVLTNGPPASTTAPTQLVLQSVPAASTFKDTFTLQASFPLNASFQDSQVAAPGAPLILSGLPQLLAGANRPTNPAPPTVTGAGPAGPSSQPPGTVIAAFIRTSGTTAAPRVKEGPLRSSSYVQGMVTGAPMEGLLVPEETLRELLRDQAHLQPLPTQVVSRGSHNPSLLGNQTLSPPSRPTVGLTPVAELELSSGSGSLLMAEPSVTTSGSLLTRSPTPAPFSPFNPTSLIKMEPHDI
# Procedure, shortened: as §1
# ETV1 = ETV1 (Homo sapiens, UniProt P50549 1-477)
# ETV1, sequence (P50549 whole entry): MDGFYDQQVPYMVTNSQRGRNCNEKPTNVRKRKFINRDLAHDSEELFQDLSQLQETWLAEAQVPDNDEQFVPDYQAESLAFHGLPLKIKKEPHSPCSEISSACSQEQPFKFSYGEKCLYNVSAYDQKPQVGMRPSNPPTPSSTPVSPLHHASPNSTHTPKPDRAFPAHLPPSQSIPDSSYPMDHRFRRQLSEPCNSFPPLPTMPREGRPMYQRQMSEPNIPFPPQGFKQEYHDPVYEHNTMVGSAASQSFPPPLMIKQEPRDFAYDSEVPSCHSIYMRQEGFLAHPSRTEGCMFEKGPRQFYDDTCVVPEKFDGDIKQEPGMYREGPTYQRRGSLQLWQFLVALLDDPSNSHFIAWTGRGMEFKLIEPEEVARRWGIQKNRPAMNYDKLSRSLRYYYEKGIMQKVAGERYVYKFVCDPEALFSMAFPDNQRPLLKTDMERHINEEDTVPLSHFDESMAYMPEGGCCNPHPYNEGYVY
# Procedure, shortened: as §1
# ERF = target: T9, ERF (Homo sapiens, UniProt P50548 1-548)
# T9 sequence: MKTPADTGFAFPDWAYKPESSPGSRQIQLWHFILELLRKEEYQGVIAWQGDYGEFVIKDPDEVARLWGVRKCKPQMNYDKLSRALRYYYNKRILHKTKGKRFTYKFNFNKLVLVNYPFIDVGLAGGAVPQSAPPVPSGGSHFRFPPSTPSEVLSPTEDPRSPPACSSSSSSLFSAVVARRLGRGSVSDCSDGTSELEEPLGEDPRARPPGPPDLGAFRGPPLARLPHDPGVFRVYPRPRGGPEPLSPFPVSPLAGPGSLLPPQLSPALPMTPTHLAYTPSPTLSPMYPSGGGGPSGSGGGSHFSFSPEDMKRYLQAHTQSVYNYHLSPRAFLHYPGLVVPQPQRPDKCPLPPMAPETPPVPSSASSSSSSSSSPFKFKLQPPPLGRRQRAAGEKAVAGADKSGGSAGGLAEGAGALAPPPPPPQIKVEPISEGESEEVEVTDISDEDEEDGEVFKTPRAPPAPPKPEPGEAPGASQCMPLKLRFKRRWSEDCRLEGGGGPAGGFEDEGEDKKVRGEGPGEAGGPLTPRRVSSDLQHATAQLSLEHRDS
# Procedure, shortened: as §1
# ETV3L = target: T10, ETV3L (Homo sapiens, UniProt Q6ZN32 1-361)
# T10 sequence: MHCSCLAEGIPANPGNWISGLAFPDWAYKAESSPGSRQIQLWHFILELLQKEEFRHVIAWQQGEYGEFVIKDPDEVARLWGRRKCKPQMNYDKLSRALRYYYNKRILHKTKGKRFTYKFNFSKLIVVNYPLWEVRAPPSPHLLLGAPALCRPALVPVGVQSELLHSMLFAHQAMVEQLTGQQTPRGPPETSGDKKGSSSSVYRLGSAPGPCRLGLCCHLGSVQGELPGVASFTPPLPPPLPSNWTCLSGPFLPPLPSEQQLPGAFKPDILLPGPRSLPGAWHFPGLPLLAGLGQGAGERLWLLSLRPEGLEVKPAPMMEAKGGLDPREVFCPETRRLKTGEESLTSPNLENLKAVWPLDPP
# Procedure, shortened: as §1
# ETS2 = target: T11, ETS2 (Homo sapiens, UniProt P15036 1-469)
# T11 sequence: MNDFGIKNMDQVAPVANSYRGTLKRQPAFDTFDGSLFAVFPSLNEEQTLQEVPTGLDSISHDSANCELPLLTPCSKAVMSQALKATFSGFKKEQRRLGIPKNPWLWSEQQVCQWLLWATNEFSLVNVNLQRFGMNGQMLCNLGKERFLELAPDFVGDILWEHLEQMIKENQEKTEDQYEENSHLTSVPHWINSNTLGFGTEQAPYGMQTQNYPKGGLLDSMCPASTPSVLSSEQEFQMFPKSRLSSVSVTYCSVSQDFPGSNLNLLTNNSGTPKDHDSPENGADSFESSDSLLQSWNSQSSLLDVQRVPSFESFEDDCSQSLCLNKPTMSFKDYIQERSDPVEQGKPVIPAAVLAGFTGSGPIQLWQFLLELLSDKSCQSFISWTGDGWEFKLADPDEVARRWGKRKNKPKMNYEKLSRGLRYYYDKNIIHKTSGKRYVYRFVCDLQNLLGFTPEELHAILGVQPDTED
# Procedure, shortened: as §1
# ELF5 = target: T12, ELF5 (Homo sapiens, UniProt Q9UKW6-2 1-255)
# T12 sequence: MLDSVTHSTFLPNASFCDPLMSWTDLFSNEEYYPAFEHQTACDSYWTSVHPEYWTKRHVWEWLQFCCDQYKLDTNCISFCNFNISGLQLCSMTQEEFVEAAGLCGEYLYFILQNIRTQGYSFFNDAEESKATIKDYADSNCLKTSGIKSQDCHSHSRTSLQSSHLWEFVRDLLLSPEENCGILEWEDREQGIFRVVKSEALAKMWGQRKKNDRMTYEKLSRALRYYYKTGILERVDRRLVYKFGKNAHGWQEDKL
# Procedure, shortened: as §1
# ETV3 = target: T13, ETV3 (Homo sapiens, UniProt P41162-2 1-143)
# T13 sequence: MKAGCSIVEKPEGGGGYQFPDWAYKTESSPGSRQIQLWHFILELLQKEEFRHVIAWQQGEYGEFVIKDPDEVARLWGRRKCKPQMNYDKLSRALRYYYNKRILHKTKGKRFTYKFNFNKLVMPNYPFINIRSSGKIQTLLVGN
# Procedure, shortened: as §1
# ETV6 = ETV6 (Homo sapiens, UniProt P41212 1-452)
# ETV6, sequence (P41212 whole entry): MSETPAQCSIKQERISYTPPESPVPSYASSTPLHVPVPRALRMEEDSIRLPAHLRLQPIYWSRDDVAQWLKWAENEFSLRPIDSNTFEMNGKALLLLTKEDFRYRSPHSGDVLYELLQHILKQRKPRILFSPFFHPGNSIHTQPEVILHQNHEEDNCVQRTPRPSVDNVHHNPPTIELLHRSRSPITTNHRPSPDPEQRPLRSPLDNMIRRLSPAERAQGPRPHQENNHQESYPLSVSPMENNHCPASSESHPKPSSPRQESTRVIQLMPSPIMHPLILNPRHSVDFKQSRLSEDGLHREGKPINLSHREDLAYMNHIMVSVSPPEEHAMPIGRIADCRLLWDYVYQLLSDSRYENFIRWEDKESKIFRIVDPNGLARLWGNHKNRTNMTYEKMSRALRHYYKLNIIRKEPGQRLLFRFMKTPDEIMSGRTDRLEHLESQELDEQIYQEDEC
# Procedure, shortened: as §1
sequence,measurement,setting,value
AAACCG,binding signal,FLI1,"1.05 fold enrichment (6-mer frequency, TF over GST control)"
same,binding signal,ELK1,"1.05 fold enrichment (6-mer frequency, TF over GST control)"
same,binding signal,GABPA,"1.07 fold enrichment (6-mer frequency, TF over GST control)"
same,binding signal,ERG,"1.13 fold enrichment (6-mer frequency, TF over GST control)"
same,binding signal,ELF1,"1.12 fold enrichment (6-mer frequency, TF over GST control)"
same,binding signal,EHF,"1.08 fold enrichment (6-mer frequency, TF over GST control)"
same,binding signal,SPI1,"1.25 fold enrichment (6-mer frequency, TF over GST control)"
same,binding signal,SPIB,"1.05 fold enrichment (6-mer frequency, TF over GST control)"
same,binding signal,ELK3,"1.09 fold enrichment (6-mer frequency, TF over GST control)"
same,binding signal,FEV,"1.33 fold enrichment (6-mer frequency, TF over GST control)"
same,binding signal,ETV5,"1.07 fold enrichment (6-mer frequency, TF over GST control)"
same,binding signal,SPIC,"1.05 fold enrichment (6-mer frequency, TF over GST control)"
same,binding signal,ELF4,"1.07 fold enrichment (6-mer frequency, TF over GST control)"
same,binding signal,ETV1,"1.18 fold enrichment (6-mer frequency, TF over GST control)"
same,binding signal,ERF,"1.1 fold enrichment (6-mer frequency, TF over GST control)"
same,binding signal,ETV3L,"1.06 fold enrichment (6-mer frequency, TF over GST control)"
same,binding signal,ETS2,"1 fold enrichment (6-mer frequency, TF over GST control)"
same,binding signal,ELF5,"1.02 fold enrichment (6-mer frequency, TF over GST control)"
same,binding signal,ETV3,"1.08 fold enrichment (6-mer frequency, TF over GST control)"
same,binding signal,ETV6,"1.05 fold enrichment (6-mer frequency, TF over GST control)"
